Compounds with a hit are over-represented: about 0.9% of the library has one in this group of screens.
TR-FRET SRC-2 ct: TR-FRET artefact, counter-screen to PPARgamma/SRC-2 agonist assay. stronger effect = higher value. TR-FRET ratio at 8 µM. 200,000 compounds, 0.4% hits
PPARg SRC1 recr: promotes SRC-1 coactivator recruitment by human PPARgamma. PPARgamma-SRC-1 coactivator recruitment biochemical assay. 200,000 compounds, 0.41% hits. P37231. activation, % at 8 µM. AID 631; in the data active = activation above about 19%;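 also: 0% = DMSO and 100% = reference agonist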
Target sequence (P37231 whole entry, looked up): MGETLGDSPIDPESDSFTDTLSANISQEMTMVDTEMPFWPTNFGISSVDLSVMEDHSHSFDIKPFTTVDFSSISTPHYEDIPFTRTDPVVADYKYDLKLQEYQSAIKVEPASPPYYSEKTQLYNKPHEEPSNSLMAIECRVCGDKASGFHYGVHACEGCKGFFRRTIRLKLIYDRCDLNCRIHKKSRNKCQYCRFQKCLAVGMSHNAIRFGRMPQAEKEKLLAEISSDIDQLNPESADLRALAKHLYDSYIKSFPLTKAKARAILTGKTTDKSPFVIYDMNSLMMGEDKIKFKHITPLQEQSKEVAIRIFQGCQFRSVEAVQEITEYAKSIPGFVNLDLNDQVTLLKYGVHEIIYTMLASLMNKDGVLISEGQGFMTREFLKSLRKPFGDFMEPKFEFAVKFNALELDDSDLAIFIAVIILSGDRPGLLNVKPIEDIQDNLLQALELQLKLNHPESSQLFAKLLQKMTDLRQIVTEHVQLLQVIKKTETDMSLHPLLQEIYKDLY
PPARg SRC-2 ag: agonists of SRC-2 recruitment by human PPARgamma; P37231; activation, % at 8 µM; 200,000 compounds, 0.34% hits; PPARgamma LBD-SRC-2 recruitment, biochemical; AID 1032; in the data active = activation above about 22%;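 also: 0% = vehicle and 100% = reference agonist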
SRC3 TRFRET art: counter-screen for PPARgamma SRC-3 recruitment agonists: TR-FRET artefact | TR-FRET ratio at 8 µM | AID 1048 | PPARgamma/SRC-3 format; stronger effect = higher value | 99,000 compounds, 0.39% hits
PPARg SRC3 recr: promotes SRC-3 coactivator recruitment by human PPARgamma; biochemical PPARgamma/SRC-3 coactivator recruitment assay; activation, % at 8 µM; 200,000 compounds, 0.26% hits; AID 731; in the data active = activation above about 23%;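 also: 0% = DMSO and 100% = reference agonist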
SRC1 TRFRET art: flags TR-FRET format artefacts in PPARgamma SRC-1 recruitment agonist screen | AID 1051 | TR-FRET detection artefact counter-screen, emission ratio; stronger effect = higher value | 99,000 compounds, 0.34% hits | TR-FRET ratio at 8 µM; in the data active = TR-FRET ratio above about 2300
Starred values were filed as active, the others as inactive. Rule as the data show it, unless noted: active = TR-FRET ratio above about 2000; inactive = the rest.

`CCc1cc2cc(C(=O)Nc3ccc(C)cc3)sc2s1` gave TR-FRET SRC-2 ct 1676, PPARg SRC1 recr 7, PPARg SRC-2 ag 24* and PPARg SRC3 recr 7.
For O=C(COC(=O)c1sc2ccccc2c1Cl)Nc1ncc(Cl)cc1Cl the results were TR-FRET SRC-2 ct 2187*, PPARg SRC1 recr 7, PPARg SRC-2 ag 34*, SRC3 TRFRET art 1668, PPARg SRC3 recr -3 and SRC1 TRFRET art 2015.
COc1ccccc1N(CC(=O)NCC1CCCO1)C(=O)CCC(=O)Nc1nccs1 (stereo not given) was read as TR-FRET SRC-2 ct 1704, PPARg SRC1 recr -2, PPARg SRC-2 ag 25* and PPARg SRC3 recr -8.
`Cc1cccc(Nc2nnc(SCC(=O)c3ccc(Br)s3)s2)c1C` gave TR-FRET SRC-2 ct 1770, PPARg SRC1 recr 13, PPARg SRC-2 ag 16, SRC3 TRFRET art 2057*, PPARg SRC3 recr 7 and SRC1 TRFRET art 2122.
For Cc1ccc(S(=O)(=O)n2[nH]c(=O)cc2N)cc1 the results were TR-FRET SRC-2 ct 1473, PPARg SRC1 recr 0, PPARg SRC-2 ag 6, SRC3 TRFRET art 1612, PPARg SRC3 recr 3 and SRC1 TRFRET art 1733.
Screening CCOc1ccc(NC(=S)Nc2ccc3nsnc3c2)cc1 returned TR-FRET SRC-2 ct 1676, PPARg SRC1 recr 15, PPARg SRC-2 ag 9, SRC3 TRFRET art 2027, PPARg SRC3 recr 13 and SRC1 TRFRET art 2443*.
`O=C(CCCCCn1c(=S)[nH]c2ccc(N3CCOCC3)cc2c1=O)NCc1ccccc1Cl` gave TR-FRET SRC-2 ct 1729, PPARg SRC1 recr 7, PPARg SRC-2 ag 9, SRC3 TRFRET art 3063*, PPARg SRC3 recr 13 and SRC1 TRFRET art 1939.
`CC(C)(C)NC(=O)c1ccc2nsnc2c1` gave TR-FRET SRC-2 ct 1581, PPARg SRC1 recr -2, PPARg SRC-2 ag -2, SRC3 TRFRET art 1290, PPARg SRC3 recr 0 and SRC1 TRFRET art 1724.
For Cc1ccc(NC(=O)c2ccccc2Br)cc1S(=O)(=O)N(C)C the results were TR-FRET SRC-2 ct 1543, PPARg SRC1 recr 6, PPARg SRC-2 ag 6, SRC3 TRFRET art 1489, PPARg SRC3 recr 2 and SRC1 TRFRET art 1755.
COC(=O)c1ccc(NC(=O)Cn2nc(C)cc2C)cc1 was read as TR-FRET SRC-2 ct 1680, PPARg SRC1 recr -1, PPARg SRC-2 ag 5, SRC3 TRFRET art 1503, PPARg SRC3 recr 2 and SRC1 TRFRET art 1678.
C=CCN1C(=O)/C(=C2/C(=O)N(CC(=O)O)c3ccccc32)S/C1=N/c1nccs1 was read as TR-FRET SRC-2 ct 1367, PPARg SRC1 recr 1, PPARg SRC-2 ag 0 and PPARg SRC3 recr 1.
For CC(C)C1Oc2cc3oc(=O)ccc3cc2C1=O (stereo not given) the results were TR-FRET SRC-2 ct 1406, PPARg SRC1 recr -2, PPARg SRC-2 ag 1, SRC3 TRFRET art 1369, PPARg SRC3 recr 2 and SRC1 TRFRET art 1420.
`CCCCOC(=O)CSc1nc(N)c(C#N)c(-c2ccc(OCC)cc2)c1C#N` gave TR-FRET SRC-2 ct 1558, PPARg SRC1 recr 56*, PPARg SRC-2 ag -2 and PPARg SRC3 recr -3.
Screening Cc1cnc(N)c2c(=O)oc3ccccc3c12 returned TR-FRET SRC-2 ct 2018*, PPARg SRC1 recr 1, PPARg SRC-2 ag 5 and PPARg SRC3 recr 7.
For O=C(C1=C[C@@H](c2ccc(C(F)(F)F)cc2)C[C@@H](OCc2ccc(CO)cc2)O1)N1CCOCC1 the results were TR-FRET SRC-2 ct 1870, PPARg SRC1 recr 7, PPARg SRC-2 ag 24*, SRC3 TRFRET art 1614, PPARg SRC3 recr 1 and SRC1 TRFRET art 1750.
`CC(C)(C)c1cc(C(=S)N2CCN(CCO)CC2)cc(C(C)(C)C)c1O` gave TR-FRET SRC-2 ct 1569, PPARg SRC1 recr 6, PPARg SRC-2 ag 10 and PPARg SRC3 recr 28*.
COc1ccc(/C(O)=C2\C(=O)C(=O)N(c3cc(C)on3)C2c2ccc(OC)c(OC)c2)cc1OC (stereo not given) was read as TR-FRET SRC-2 ct 1427, PPARg SRC1 recr 8, PPARg SRC-2 ag 6 and PPARg SRC3 recr -4.
Screening CNC(=S)N1N=C(c2ccc(C)cc2)CC1c1ccc(N(C)C)cc1 (stereo not given) returned TR-FRET SRC-2 ct 1857, PPARg SRC1 recr 5, PPARg SRC-2 ag 5, SRC3 TRFRET art 2431*, PPARg SRC3 recr 4 and SRC1 TRFRET art 2359*.
For CCOc1cc(CNc2ccc(N3CCN(C(C)=O)CC3)cc2)cc(Br)c1OC the results were TR-FRET SRC-2 ct 1693, PPARg SRC1 recr 9, PPARg SRC-2 ag 22*, SRC3 TRFRET art 1823, PPARg SRC3 recr 10 and SRC1 TRFRET art 2072.
Screening Cc1cc(C)nc(NC(=O)c2cc(-c3ccc(C)s3)nc3ccccc23)c1 returned TR-FRET SRC-2 ct 1841, PPARg SRC1 recr 7, PPARg SRC-2 ag 5, SRC3 TRFRET art 2323*, PPARg SRC3 recr 3 and SRC1 TRFRET art 2309.
For CN(C)S(=O)(=O)c1ccc(NC(=O)c2cc(-c3cccs3)nc3ccccc23)cc1 the results were TR-FRET SRC-2 ct 2669*, PPARg SRC1 recr 4, PPARg SRC-2 ag 2, SRC3 TRFRET art 3343*, PPARg SRC3 recr 15 and SRC1 TRFRET art 3250*.
Screening CCn1c(SCC(=O)O)nnc1C1CCCCC1 returned TR-FRET SRC-2 ct 1346, PPARg SRC1 recr 2, PPARg SRC-2 ag 4 and PPARg SRC3 recr 29*.
Screening COc1ccc2c(c1)sc(=N)n2C returned TR-FRET SRC-2 ct 1521, PPARg SRC1 recr 10, PPARg SRC-2 ag 4, SRC3 TRFRET art 1504, PPARg SRC3 recr 3 and SRC1 TRFRET art 1757.
`O=C(O)c1cccc(N/N=C/C2=C(Cl)c3cc(Cl)ccc3SC2)c1` gave TR-FRET SRC-2 ct 1695, PPARg SRC1 recr 0, PPARg SRC-2 ag 8, SRC3 TRFRET art 1561, PPARg SRC3 recr -4 and SRC1 TRFRET art 1741.
Cc1ccc(C)c(SCC(=O)NCc2ccco2)c1 was read as TR-FRET SRC-2 ct 1634, PPARg SRC1 recr -2, PPARg SRC-2 ag 11 and PPARg SRC3 recr 0.
CCOC(=O)c1c(C)[nH]c(C)c1C(=O)CSc1nc2ccccc2c(=O)n1-c1ccc(CC)cc1 was read as TR-FRET SRC-2 ct 1617, PPARg SRC1 recr 3, PPARg SRC-2 ag 6, SRC3 TRFRET art 1640, PPARg SRC3 recr 2 and SRC1 TRFRET art 1883.
For O=C(Nn1c(O)c(C=C2N=c3ccccc3=N2)sc1=S)c1ccc(Cl)cc1 the results were TR-FRET SRC-2 ct 1686, PPARg SRC1 recr 4, PPARg SRC-2 ag -5 and PPARg SRC3 recr 0.
`CC1CCN(C(=O)C2CCN(S(=O)(=O)c3cccc4nonc34)CC2)CC1` gave TR-FRET SRC-2 ct 1795, PPARg SRC1 recr -4, PPARg SRC-2 ag 12 and PPARg SRC3 recr 14.
Screening COc1ccc(/C(N)=N/OC(=O)CN(C)S(=O)(=O)c2ccc(C)cc2)cc1 returned TR-FRET SRC-2 ct 1857, PPARg SRC1 recr 22*, PPARg SRC-2 ag 4, SRC3 TRFRET art 1722, PPARg SRC3 recr 5 and SRC1 TRFRET art 1999.
`COc1ccc(O)c(C(=O)c2cc(C#N)c(=O)n(Cc3ccccc3)c2)c1` gave TR-FRET SRC-2 ct 1613, PPARg SRC1 recr 11, PPARg SRC-2 ag 2, SRC3 TRFRET art 1633, PPARg SRC3 recr 6 and SRC1 TRFRET art 1656.

Source: PubChem (The Scripps Research Institute Molecular Screening Center)
